Holding throughout (details): mRNA level, 48 h; actives raise or lower the signal
Read-out in experiment [1]: Ezrin (EZR), EZR (gene 7430)
The experiment can be described thus: LTEA_HepaRG_EZR: Life Technologies and Expression Analysis (LTEA) Assay for Ezrin (EZR) using HepaRG (AID 2283491). The gist of the method:
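EZR transcript levels came from Fluidigm qRT-PCR and were normalized to three housekeeping genes after 48 h chemical exposure of HepaRG cells. Dosing used an 8-point half-log series with a 100 uM top concentration in 0.5% DMSO, tested in duplicate; both directions were fitted versus vehicle.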

Read-out in experiment [2]: Cytochrome P450 3A7 (Homo sapiens) (UniProt P24462)
The experiment can be described thus: LTEA_HepaRG_CYP3A7: Life Technologies and Expression Analysis (LTEA) Assay for CYP3A7 using HepaRG (AID 2283492). Summed up:
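CYP3A7 transcript measured by qRT-PCR (ACTB, GAPDH, POLR2A normalization) after 48 h chemical exposure of HepaRG cells in duplicate. Eight half-log concentrations, maximum 100 uM, 0.5% DMSO vehicle; bidirectional curve fitting against DMSO baseline.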

Read-out in experiment [3]: CYP3A5 (gene 1577)
The experiment can be described thus: LTEA_HepaRG_CYP3A5: Life Technologies and Expression Analysis (LTEA) Assay for CYP3A5 using HepaRG (AID 2283493). Summed up: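 Differentiated HepaRG cells in serum-free induction medium were dosed 48 h with test chemicals (8-point half-log series, top 100 uM, 0.5% DMSO, duplicate). CYP3A5 mRNA measured by qRT-PCR, normalized to ACTB, GAPDH, POLR2A; bidirectional fit versus DMSO.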

Read-out in experiment [4]: Fatty Acid-Binding Protein 1 (FABP1), FABP1 (gene 2168)
The experiment can be described thus: LTEA_HepaRG_FABP1: Life Technologies and Expression Analysis (LTEA) Assay for Fatty Acid-Binding Protein 1 (FABP1) using HepaRG (AID 2283494). Summed up:
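Differentiated human HepaRG cells were exposed in duplicate for 48 h in serum-free induction medium to 8-point half-log concentration series topping at 100 uM in 0.5% DMSO. FABP1 mRNA measured by TaqMan qRT-PCR, normalized to ACTB/GAPDH/POLR2A; bidirectional fit versus DMSO.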

Read-out in experiment [5]: Cytochrome P450 4A22 (Homo sapiens) (UniProt Q5TCH4)
The experiment can be described thus: LTEA_HepaRG_CYP4A22: Life Technologies and Expression Analysis (LTEA) Assay for Cytochrome P450 4A22 (CYP4A22) using HepaRG (AID 2283495). Summed up:
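Gene expression measured by qRT-PCR against three housekeeping genes (ACTB, GAPDH, POLR2A), with gain or loss fitted relative to 0.5% DMSO vehicle. HepaRG cultures received 48 h chemical treatment, top concentration 100 uM, half-log steps, duplicate wells.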

Read-out in experiment [6]: Cytochrome P450 7A1 (Homo sapiens) (UniProt P22680)
The experiment can be described thus: LTEA_HepaRG_CYP7A1: Life Technologies and Expression Analysis (LTEA) Assay for Cytochrome P450 7A1 (CYP7A1) using HepaRG (AID 2283496). Summed up:
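Gene expression endpoint in human HepaRG liver cells treated for 48 h with test chemicals (up to 100 uM, 0.5% DMSO). Values come from bidirectional concentration-response fitting versus DMSO.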

Read-out in experiment [7]: Glutathione S-Transferase (GSTA2), GSTA2 (gene 2939)
The experiment can be described thus: LTEA_HepaRG_GSTA2: Life Technologies and Expression Analysis (LTEA) Assay for Glutathione S-Transferase (GSTA2) using HepaRG (AID 2283497). The gist of the method: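 Human HepaRG cells, plated 48 h, then exposed in serum-free induction medium for 48 h to eight half-log concentrations up to 100 uM in 0.5% DMSO, duplicate. GSTA2 mRNA by qRT-PCR, normalized to ACTB/GAPDH/POLR2A; bidirectional fit versus DMSO.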

Read-out in experiment [8]: Glutamate-cysteine ligase catalytic (GCLC), GCLC (gene 2729)
The experiment can be described thus: LTEA_HepaRG_GCLC: Life Technologies and Expression Analysis (LTEA) Assay for Glutamate-cysteine ligase catalytic (GCLC) using HepaRG (AID 2283498). Summed up:
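Differentiated human HepaRG cells, plated 48 h then switched to serum-free induction medium, were exposed in duplicate for 48 h to 8 half-log concentrations topping at 100 uM in 0.5% DMSO. GCLC mRNA was quantified by qRT-PCR against ACTB, GAPDH and POLR2A.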

Read-out in experiment [9]: Glutamate-cysteine ligase regulatory (GCLM), GCLM (gene 2730)
The experiment can be described thus: LTEA_HepaRG_GCLM: Life Technologies and Expression Analysis (LTEA) Assay for Glutamate-cysteine ligase regulatory (GCLM) using HepaRG (AID 2283500). The gist of the method: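 Differentiated human HepaRG cells exposed 48 h in serum-free induction medium to 8-point half-log concentrations (top 100 uM, 0.5% DMSO), in duplicate. GCLM mRNA quantified by qRT-PCR, normalized to ACTB, GAPDH, POLR2A; bidirectional fitting versus DMSO.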

Read-out in experiment [10]: Glutathione S-transferase M3 (GSTM3), GSTM3 (gene 2947)
The experiment can be described thus: LTEA_HepaRG_GSTM3: Life Technologies and Expression Analysis (LTEA) Assay for Glutathione S-transferase M3 (GSTM3) using HepaRG (AID 2283501). The gist of the method:
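GSTM3 transcript levels came from Fluidigm TaqMan qRT-PCR normalized to three housekeeping genes, fitted in both directions against DMSO. HepaRG cultures received chemicals for 48 h in serum-free induction medium (0.5% DMSO), 8 half-log concentrations up to 100 uM, duplicate.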

Read-out in experiment [11]: Heat shock 70 kDa protein 1 (HSPA1A), gene 3303
The experiment can be described thus: LTEA_HepaRG_HSPA1A: Life Technologies and Expression Analysis (LTEA) Assay for Heat shock 70 kDa protein 1 (HSPA1A) using HepaRG (AID 2283502). Summed up:
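Differentiated human HepaRG cells in serum-free induction medium were exposed in duplicate for 48 h to eight concentrations (top 100 uM, half-log steps, 0.5% DMSO). HSPA1A mRNA was quantified by qRT-PCR, normalized to ACTB, GAPDH and POLR2A, and fitted bidirectionally against DMSO.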

Read-out in experiment [12]: Hypoxia-inducible factor 1-alpha (Homo sapiens) (UniProt Q16665)
The experiment can be described thus: LTEA_HepaRG_HIF1A: Life Technologies and Expression Analysis (LTEA) Assay for Hypoxia-inducible factor 1 (HIF1A) Trancription factor using HepaRG (AID 2283503). The gist of the method:
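HepaRG, 48 h exposure, 8-pt half-log series from 100 uM, 0.5% DMSO vehicle, duplicates. Readout: HIF1A transcript by qRT-PCR (Fluidigm array), housekeeping-normalised. Bidirectional curve fit vs DMSO baseline.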

Read-out in experiment [13]: 3-Hydroxy-3-Methylglutaryl-CoA Synthase 2 (HMGCS2), HMGCS2 (gene 3158)
The experiment can be described thus: LTEA_HepaRG_HMGCS2: Life Technologies and Expression Analysis (LTEA) Assay for 3-Hydroxy-3-Methylglutaryl-CoA Synthase 2 (HMGCS2) using HepaRG (AID 2283504). Summed up:
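Readout is HMGCS2 transcript by qRT-PCR, housekeeping-normalised (ACTB/GAPDH/POLR2A) and fitted bidirectionally against 0.5% DMSO. Differentiated HepaRG cells received chemicals 48 h, duplicate wells, eight half-log concentrations topping at 100 uM.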

Read-out in experiment [14]: HGF (gene 3082)
The experiment can be described thus: LTEA_HepaRG_HGF: Life Technologies and Expression Analysis (LTEA) Assay for Hepatocyte Growth Facto (HGF) using HepaRG (AID 2283505). The gist of the method:
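HGF transcript was quantified by TaqMan qRT-PCR against three housekeeping genes after 48 h treatment of HepaRG cells. Exposure ran in duplicate over eight half-log steps topping at 100 uM in 0.5% DMSO vehicle.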

Read-out in experiment [15]: Insulin Like Growth Factor 1 (IGF1), IGF1 (gene 3479)
The experiment can be described thus: LTEA_HepaRG_IGF1: Life Technologies and Expression Analysis (LTEA) Assay for Insulin Like Growth Factor 1 (IGF1) using HepaRG (AID 2283506). The gist of the method: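 Differentiated human HepaRG cells were dosed for 48 h in serum-free induction medium with 0.5% DMSO, eight half-log concentrations up to 100 uM, in duplicate. IGF1 mRNA was quantified by qRT-PCR normalized to ACTB, GAPDH, POLR2A; bidirectional fitting versus DMSO.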

Read-out in experiment [16]: Insulin-like growth factor-binding protein 1 (IGFBP1), IGFBP1 (gene 3484)
The experiment can be described thus: LTEA_HepaRG_IGFBP1: Life Technologies and Expression Analysis (LTEA) Assay for Insulin-like growth factor-binding protein 1 (IGFBP1) using HepaRG (AID 2283508). Summed up:
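Read-out is qRT-PCR transcript level normalized to three housekeeping genes, fitted in both directions against 0.5% DMSO. Differentiated HepaRG cells received eight half-log concentrations (top 100 uM) in duplicate for 48 h in serum-free induction medium.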

Read-out in experiment [17]: Early growth response protein 1 (EGR1) transcription factor, EGR1 (gene 1958)
The experiment can be described thus: LTEA_HepaRG_EGR1: Life Technologies and Expression Analysis (LTEA) Assay for Early growth response protein 1 (EGR1) transcription factor using HepaRG (AID 2283490). The gist of the method:
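Differentiated human HepaRG cells in serum-free induction medium were exposed in duplicate for 48 h to eight concentrations (top 100 uM, half-log steps) in 0.5% DMSO. EGR1 mRNA was quantified by qRT-PCR, normalized to ACTB, GAPDH and POLR2A, and fitted bidirectionally versus DMSO.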

Activity calls are given as the source filed them. The calls were made as follows: active = hit-call score of the fitted dose curve at least 0.9, where 1 is the maximum; inactive = score below 0.9.

The term AC50 denotes the midpoint of the concentration-response curve, whichever way the signal moves.

Sequence of Cytochrome P450 3A7 (Homo sapiens) (P24462 whole entry, looked up): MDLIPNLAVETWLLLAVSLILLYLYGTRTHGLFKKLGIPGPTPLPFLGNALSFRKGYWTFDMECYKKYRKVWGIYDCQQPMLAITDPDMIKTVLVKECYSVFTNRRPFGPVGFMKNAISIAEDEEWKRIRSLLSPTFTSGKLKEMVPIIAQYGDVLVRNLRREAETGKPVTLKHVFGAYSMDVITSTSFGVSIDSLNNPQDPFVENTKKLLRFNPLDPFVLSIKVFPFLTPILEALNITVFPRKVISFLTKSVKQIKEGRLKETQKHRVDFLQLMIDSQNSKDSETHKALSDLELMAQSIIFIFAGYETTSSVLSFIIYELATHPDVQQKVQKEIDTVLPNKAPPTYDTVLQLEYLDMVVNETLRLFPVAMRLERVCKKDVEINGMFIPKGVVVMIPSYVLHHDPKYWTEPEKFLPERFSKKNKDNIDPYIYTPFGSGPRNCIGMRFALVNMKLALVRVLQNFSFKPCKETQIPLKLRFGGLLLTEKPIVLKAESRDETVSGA
Sequence of Hypoxia-inducible factor 1-alpha (Homo sapiens) (Q16665 whole entry, looked up): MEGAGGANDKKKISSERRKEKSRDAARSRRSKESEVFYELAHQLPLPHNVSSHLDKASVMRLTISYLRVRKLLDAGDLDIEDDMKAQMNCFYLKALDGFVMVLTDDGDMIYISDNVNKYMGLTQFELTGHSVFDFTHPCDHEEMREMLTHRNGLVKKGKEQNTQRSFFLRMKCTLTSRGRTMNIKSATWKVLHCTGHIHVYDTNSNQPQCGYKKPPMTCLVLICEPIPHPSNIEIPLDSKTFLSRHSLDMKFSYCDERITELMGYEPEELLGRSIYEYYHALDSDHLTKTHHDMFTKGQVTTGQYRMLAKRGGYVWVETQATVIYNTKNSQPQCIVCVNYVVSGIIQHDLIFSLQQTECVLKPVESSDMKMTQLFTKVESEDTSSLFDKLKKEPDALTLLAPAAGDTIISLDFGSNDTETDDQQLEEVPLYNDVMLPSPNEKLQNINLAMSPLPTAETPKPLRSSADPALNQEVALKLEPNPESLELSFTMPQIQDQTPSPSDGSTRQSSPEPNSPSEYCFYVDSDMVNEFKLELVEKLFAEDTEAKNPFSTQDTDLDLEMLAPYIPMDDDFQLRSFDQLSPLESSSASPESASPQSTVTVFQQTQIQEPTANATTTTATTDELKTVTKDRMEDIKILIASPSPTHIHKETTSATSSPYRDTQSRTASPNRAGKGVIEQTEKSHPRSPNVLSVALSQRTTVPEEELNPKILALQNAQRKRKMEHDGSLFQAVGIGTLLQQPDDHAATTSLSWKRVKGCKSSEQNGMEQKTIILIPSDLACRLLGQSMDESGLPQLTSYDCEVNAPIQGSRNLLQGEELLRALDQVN

Consider `NC(=O)Cn1c(=O)cc(CCN2CCN(c3nccc4sccc34)CC2)c2ccc(F)cc21`, for which the outcome in [1], in experiment [2], in experiment [3], in [8], in [9] and in experiment [10] was inactive. Moreover, the compound was called inactive in [14] and in experiment [15]. For the same compound, the AC50 in experiment [4] was 12.3 µM (active); in experiment [5], 62.7 µM (active); in experiment [6], 21.5 µM (active); in experiment [7], 50 µM (active); in experiment [11], 21.9 µM (active); in experiment [12], 13.1 µM (active). The half-maximal activity concentration (AC50) in [13] is 50 µM (active); in [16] it was 76.6 µM (active).

Take `Cc1nc(-c2ccc3c(c2)CCN(CCC2CCC(NC(=O)/C=C/c4ccc(F)cc4)CC2)CC3)no1` (stereo not given): the outcome in experiment [17], in experiment [1], in experiment [2], in experiment [3], in experiment [4] and in experiment [5] was inactive. For the same compound, the call in experiment [6], in experiment [7], in [8], in experiment [9], in [10] and in [11] was inactive. The outcome in experiment [12], in experiment [13], in [15] and in experiment [16] was inactive.

With `CNC(=O)[C@H]1O[C@@H](n2cnc3c(NCc4cc(Cl)ccc4OCc4cc(C)no4)ncnc32)[C@H](O)[C@@H]1N`, the compound was called inactive in [17], in experiment [1], in experiment [2], in experiment [3], in [4] and in experiment [5]. For the same compound, the result in [6], in experiment [7], in [8], in [9], in experiment [10] and in experiment [12] was inactive. Further, the compound was classed as inactive in experiment [13], in experiment [14], in experiment [15] and in experiment [16].

As to `CC=Cc1ccc(O)c(OC)c1`, the outcome in experiment [17], in experiment [1], in experiment [2], in experiment [3], in experiment [4] and in experiment [5] was inactive. Moreover, the outcome in experiment [6], in experiment [7], in experiment [8], in [9], in [10] and in experiment [11] was inactive. Also, the compound was classed as inactive in experiment [12], in experiment [13], in [14], in experiment [15] and in experiment [16].

The values are drawn from PubChem BioAssay (EPA / NIEHS).
